According to ChEMBL document CHEMBL3988442, “University of Dundee, Small-Polar-MMV Screening Library” (2021):

Experiments:
[1] = target: T1, Aspartate--tRNA(Asp/Asn) ligase (Mycobacterium tuberculosis (strain ATCC 25618 / H37Rv)) (UniProt P9WFW3); experiment: Assay for Asp RNA synthetase-1 from Mycobacterium tuberculosis; type: functional; design: scale not given: direction of the effect not stated beside the values; conditions: 30 µM; note: in the data most compounds retested in dose-response had high values
T1 sequence (whole entry): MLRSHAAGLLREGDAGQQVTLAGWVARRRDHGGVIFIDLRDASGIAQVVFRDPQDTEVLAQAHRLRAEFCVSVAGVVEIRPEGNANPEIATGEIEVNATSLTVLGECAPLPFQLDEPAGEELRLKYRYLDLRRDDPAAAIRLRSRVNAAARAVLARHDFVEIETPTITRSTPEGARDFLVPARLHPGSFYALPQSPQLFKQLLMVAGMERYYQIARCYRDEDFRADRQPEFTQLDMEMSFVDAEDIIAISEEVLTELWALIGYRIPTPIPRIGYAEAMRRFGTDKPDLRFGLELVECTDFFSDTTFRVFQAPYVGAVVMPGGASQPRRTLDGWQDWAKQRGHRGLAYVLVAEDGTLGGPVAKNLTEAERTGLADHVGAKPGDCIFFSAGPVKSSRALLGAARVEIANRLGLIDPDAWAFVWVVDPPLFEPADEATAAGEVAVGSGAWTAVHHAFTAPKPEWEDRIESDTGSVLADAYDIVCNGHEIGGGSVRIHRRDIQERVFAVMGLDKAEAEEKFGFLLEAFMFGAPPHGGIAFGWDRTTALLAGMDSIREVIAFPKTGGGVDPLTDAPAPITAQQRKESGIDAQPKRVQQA

[2] = target: Shiga toxin 2 (Escherichia coli O157:H7) (UniProt P09385+P09386); experiment: E. coli 0.157:H7 Shiga Toxin SOP - stx2 screening assay; type: functional; design: scale not given: direction of the effect not stated beside the values; conditions: 30 µM

Structure (SMILES)	Percent Effect [1] [%]	Percent Effect [2] [%]
CCn1ccc(C(=O)NCCCN2CCOCC2)n1	8.41	-55.1
COC(=O)c1sccc1S(=O)(=O)NCC1(O)CCOc2ccccc21 (configuration not stated)	-2.1	6.1
CCc1nnc2n1CCN(Cc1ccc(C(=O)N3CCCC3)cc1)C2	-3.93	-0.0173
Cc1c(Br)cccc1C(=O)NC(C)CN1CCCC1=O (configuration not stated)	-1.01	1.67
O=C(Nc1cc(C(F)(F)F)c[nH]c1=O)c1ccco1	-2.75	5.24
Cc1cnn(CC2CN(Cc3nc4ccccc4nc3C)CCO2)c1 (configuration not stated)	-3.52	-0.0617
O=C(NC1CC1)[C@H]1C[C@@H]2CCN(CCc3ccccc3)C[C@H]2O1	3.49	-10.6
CCN1CCC(NC(=O)CN2CCc3c(nc(C4CC4)n3C)C2)CC1	-3.88	7.04
CC(C)=CCN1CCOC(Cn2nc(C)cc2C)C1 (configuration not stated)	-3.08	24.4
c1cc(CN2Cc3nnn(CC4CC4)c3C(COCC3CC3)C2)co1 (configuration not stated)	-1.45	-2.53
CCn1nc(C(=O)N2CCCC(n3cncn3)C2)ccc1=O (configuration not stated)	-5.19	18.8
COc1cc(C(=O)N2CCCS2(=O)=O)ccc1C	-7.63	-10.8
COCCN(C)C(=O)c1ccc(OC)cc1O	0.638	-28.1
Cc1nc(C)n(CC2CCCN2CC(=O)NCc2ccco2)n1 (configuration not stated)	4.57	-5.68
O=C(c1ccc(O)c(Cl)c1)N1CCC(c2n[nH]c(C3CC3)n2)CC1	-0.597	0.843
CN(C(=O)CN1CCOC(Cn2cccn2)C1)c1nccs1 (configuration not stated)	5.6	-22.6
CC(C)c1ncc2c(n1)CN(Cc1nc(-c3cccs3)no1)CC2	0.321	13.1
CNC(=O)CSc1nc2c(cnn2Cc2ccc(F)cc2)c(=O)[nH]1	-1.18	-8.43
Cc1ncc(-c2ccnc(N3CCCCCC3)n2)c(-c2cccnc2)n1	7.25	-25.4
CCN1CCN(C2CCN(Cc3nc4ccccc4o3)CC2)C1=O	12.7	21.6
CCS(=O)(=O)N1C[C@@H](OCc2cccnc2)[C@H]2OCCC[C@H]21	3.4	5.21
COCC(=O)N1CCCC1c1ccnc(Nc2cnccn2)n1 (configuration not stated)	0.0744	1.15
CN(C)CC(=O)N1CCC2(CC1)COC(COc1ccccn1)C2 (configuration not stated)	2.27	-20.6

Structure (SMILES)	Percent Effect [1] [%]	Percent Effect [2] [%]
CC(C)c1noc(CCCC(=O)N2CCN(Cc3ccncc3)CC2)n1	3.6	-20.6
Cc1ccsc1C(=O)N1C[C@@H]2CN(Cc3ccoc3)CCO[C@@H]2C1	-1.39	-11.7
CC(=O)N1CCOC(c2cc(N3CC(O)C3)nc(C)n2)C1 (configuration not stated)	-3.6	6.14
COCCC(=O)N1CC2(CCN(Cc3ccoc3)C2)C1	5.6	-19.5
COCCNC(=O)C[C@@H]1COC[C@H]2CN(C(=O)c3cnccn3)C[C@@H]12	-8.37	-20.7
CS(=O)(=O)Cc1ccc(CNC(=O)c2cccnc2O)cc1	-6.68	-14.2
CN(C(=O)Cc1ccc(NC(=O)NC2CCC2)cc1)c1ccccc1	-0.27	-9.88
CCn1ccnc1CN(C)C1CCCN(CCc2ccccc2)C1 (configuration not stated)	-0.476	-36
CN(CC1COc2ccccc2O1)C(=O)NCCCn1ccnc1 (configuration not stated)	-0.767	11.4
Cc1cccc(CN2CCc3nnc(CN4CCCC4=O)n3CC2)n1	-2.89	3.17
Cn1cc(C2COC3(CCN(C(=O)Cn4cccn4)CC3)C2)cn1 (configuration not stated)	8.57	-7.73
CN(C)C(=O)N1CCOCC2(CCN(c3ccccn3)C2)C1 (configuration not stated)	1.11	-15.4
CCN1CCC(NC(=O)CN2CCCC2Cn2cncn2)CC1 (configuration not stated)	-1.82	-12.3
CCC(CC)C(CNC(=O)Nc1ccc(C)cc1)N1CCOCC1 (configuration not stated)	-1.91	-3.64
CCCn1ncc2c(C(=O)Nc3n[nH]c(SC)n3)cc(C3CC3)nc21	-6.49	-0.011
CC(C)n1ccnc1CN1CCCN(C(=O)c2nccnc2N)CC1	-6.9	-13.7
CC(C)c1nc2c(n1C)CCN(CC(=O)Nc1ccc(Cl)cn1)C2	3.34	-0.161
O=C1CN(Cc2nnc(-c3ccc(Br)o3)o2)CCN1	-1.11	-65.1
Cc1c(C(=O)NC(CN2CCCC2=O)c2ccccc2)cnn1C (configuration not stated)	-1.08	34
CCOC(C)c1nc(CN2CCC(CNC(C)=O)CC2)cs1 (configuration not stated)	-2.51	3.11
COCCc1noc(CN2CCCC2Cn2cc(C)cn2)n1 (configuration not stated)	-2.48	-2.29
CCO[C@@H]1CO[C@@]2(CCCN(S(=O)(=O)c3cccnc3)C2)C1	9.04	-20
O=C(c1cc(F)ccc1F)C1CCN(C(=O)c2ccccn2)CC1	-3.52	18.1
